Measured values published in PubChem BioAssay (EPA / NIEHS).
“And” between values parts separate entries of the source, which are not always exact repeats. Identical values can stand only once. Some compounds were tested as several samples or in several runs, with calls that do not always agree. The source made the active and inactive calls. How the source made its calls: active means hit-call score of the fitted dose curve at least 0.9, where 1 is the maximum; inactive means score below 0.9.

Assay: ATG_EGR_CIS: Attagene CIS-FACTORIAL HepG2 Assay for human Early Growth Response 1 (EGR1) (AID 2282938)
Details: HepG2 Attagene CIS-FACTORIAL EGR reporter mRNA; actives raise or lower the signal
Description: ATG_CIS is a cell-based, multiplexed-readout assay that uses HepG2, a human liver cell line, with measurements taken at 24 hours after chemical dosing in a 24-well plate.ATG_EGR_CIS is one of 52 assay component(s) measured or calculated from the ATG_CIS assay. It is designed to make measurements of mRNA induction, a form of inducible reporter, as detected with fluorescence intensity signals by Reverse transcription polymerase chain reaction (RT-PCR) and Capillary electrophoresis technology.Data from the assay component ATG_EGR_CIS was analyzed into 1 assay endpoint. This assay endpoint, ATG_EGR_CIS, was analyzed with bidirectional fitting relative to DMSO as the negative control and baseline of activity. Using a type of inducible reporter, measures of mRNA for gain or loss-of-signal activity can be used to understand the reporter gene at the transcription factor-level as they relate to the gene EGR1. Furthermore, this assay endpoint can be referred to as a primary readout, because this assay has produced multiple assay endpoints where this one serves a reporter gene function. To generalize the intended target to other relatable targets, this assay endpoint is annotated to the dna binding intended target family, where the subfamily is zinc finger.
Human liver HepG2 cells are transiently transfected with multiple reporter transcription units (MRTUs) in 6-well plates using FuGene 6 reagent (Roche; 3 ml FuGene/1 mg DNA). The MRTU constructs are regulated by a cis-regulating element (promoter). […] A major difference between the CIS and TRANS system is that in CIS activities of endogenous TFs are measured, whereas the TRANS assay evaluates changes in activities of exogenous, chimeric NR-Gal4 proteins. […] At the end of 24 hour incubation, total RNA was isolated using TriZol reagent (Invitrogen). The isolated RNA is then reverse-transcribed using oligo(dT) primer and Mo-MLV reverse transcriptase (Invitrogen) with DNAse I (Ambion) treatment for 30 min. The one-tenth of the produced cDNA was amplified by PCR using Taq DNA polymerase (Invitrogen) and two reporter sequence-specific primers. The PCR products were fluorescently labeled by primer extension with 6-arboxyfluorescein (6-FAM) 5'-labeled reporter sequence-specific primer (2 min at 95 C, 20 s at 68 C and 10 min at 72 C) and these products were digested with 5U of HpaI (New England Biolabs) for 2h at 37 C. The fragments were purified using Qiaquick PCR columns (Qiagen), analyzed on an ABI 3130xL genetic analyzer (Applied Biosystems) with peak positions identified by using a set of X-rhodamine (ROX)-labeled MapMarker1000 molecular weight standards (BioVentures). The raw capillary electrophoresis data was processed using Attagraph software (Attagene).

SMILES | outcome | AC50
CC(=O)S[C@@H]1CC2=CC(=O)CC[C@]2(C)[C@H]2CC[C@@]3(C)[C@@H](CC[C@@]34CCC(=O)O4)[C@H]12 | inactive | 17.6 µM (active) and 27.2 µM (active)
CCN(Cc1c(F)cccc1Cl)c1c([N+](=O)[O-])cc(C(F)(F)F)cc1[N+](=O)[O-] | inactive | –
CCOC(=O)c1ccc(O)cc1 | inactive | –
COC(=O)CSc1cc(N=c2sc(=O)n3n2CCCC3)c(F)cc1Cl | inactive | –
COC(=O)c1ccc(CNS(C)(=O)=O)cc1S(=O)(=O)NC(=O)Nc1nc(OC)cc(OC)n1 | inactive | –
COCCO | inactive | –
COC(=O)c1ccccc1C(=O)O | inactive | –
O=C(c1ccccc1)C1CCCCC1 | inactive | –
Oc1ccc(C(c2ccc(O)cc2)C(Cl)(Cl)Cl)cc1 | inactive | –
COC(=O)c1c(Cl)nn(C)c1S(=O)(=O)NC(=O)Nc1nc(OC)cc(OC)n1 | inactive | –
S=C(S)NCCNC(=S)S.[Mn+2].[S-]C([S-])=NCCN=C([S-])[S-].[Zn+2] | inactive | 16.2 µM (active) and 16.5 µM (active) and 3.53 µM (active)
CCSC(=O)N(CC(C)C)CC(C)C | inactive | –
O=C(c1ccc(O)cc1O)c1ccc(O)cc1O | inactive | –
CC(=O)[C@H]1CC[C@H]2[C@@H]3CCC4=CC(=O)CC[C@]4(C)[C@H]3CC[C@]12C | inactive | 22.6 µM (active) and 50.7 µM (active) and 26.7 µM (active)
S=C([S-])NCCNC(=S)[S-].[Mn+2] | inactive | –
C#CCOC(=O)[C@@H](C)Oc1ccc(Oc2ncc(Cl)cc2F)cc1 | inactive | –
CC(C)(C)[C@@H](O)[C@@H](Cc1ccc(Cl)cc1)n1cncn1 | – | 26.1 µM (active)

SMILES | outcome | AC50
COc1c(Cl)ccc(Cl)c1C(=O)O | inactive | –
CCOC(=O)NCCOc1ccc(Oc2ccccc2)cc1 | – | 50 µM (active)
COC(=O)c1ccccc1S(=O)(=O)NC(=O)Nc1nc(OC(F)F)cc(OC(F)F)n1 | inactive | –
CCCN(CCC)c1c([N+](=O)[O-])cc(C(F)(F)F)c(N)c1[N+](=O)[O-] | inactive | –
C=CCOC(Cn1ccnc1)c1ccc(Cl)cc1Cl (stereo not given) | – | 30.9 µM (active)
c1ccc2[nH]c(-c3cscn3)nc2c1 | inactive | –
CCC(C)OC(=O)N1CCCCC1CCO (stereo not given) | inactive | –
CCCCCCC(C)OC(=O)COc1nc(F)c(Cl)c(N)c1Cl (stereo not given) | inactive | –
N#CSCSc1nc2ccccc2s1 | inactive | –
CN(C)C(=O)Nc1ccc(Cl)c(Cl)c1 | inactive | 60.3 µM (active)
Cc1nn(C)c(Oc2ccccc2)c1C=NOCc1ccc(C(=O)OC(C)(C)C)cc1 | – | 0.934 µM (active)
CC(C)(c1ccc(O)cc1)c1ccc(O)cc1 | inactive | 100 µM (active) [middle of 6 runs]
N[C@@H](Cc1cc(I)c(Oc2ccc(O)c(I)c2)c(I)c1)C(=O)O | inactive | –
C[C@]12CC[C@@H]3c4ccc(O)cc4C[C@@H](CCCCCCCCCS(=O)CCCC(F)(F)C(F)(F)F)[C@H]3[C@@H]1CC[C@@H]2O (stereo not given in full) | inactive | –
O=C(O)c1ccccc1 | inactive | –
CC(C)CCCCCCc1ccc(O)cc1 | inactive | 17.7 µM (active) and 17.3 µM (active)
CCOC(=O)C(C)Oc1ccc(Oc2cnc3cc(Cl)ccc3n2)cc1 (stereo not given) | inactive | –
